# Measurements as given in PubChem BioAssay (NCATS).
# Results filed as inconclusive are left out. Entries that show only a call come without a potency. Unmarked numbers belong to inactive results. Activity calls are given as the source filed them. Calls come from the whole dose curve; as a rule, active = well fitted cell-killing curve with a large enough effect; inconclusive = small, poorly fitted or top-dose-only effect, or effect the other way; inactive = no such curve, though single readings can be large or run the other way.
# What was measured:
# [1] = Viability qHTS for spleen associated tyrosine kinase inhibitor (SYKi) naive MV4-11 cells (AID 1963823); note: nearly all actives have a fitted effect of over 40% in size
# In short: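 SYK inhibitor-naive MV4-11 cells, 500 per well, exposed to compounds for 72 hr at 37 C, 5% CO2. Viability read as CellTiter-Glo luminescence after 10 min at room temperature.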
# [2] = Viability qHTS for spleen associated tyrosine kinase inhibitor (SYKi) drug resistant MV4-11 cells (AID 1963824); note: nearly all actives have a fitted effect of over 35% in size
# In short: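 SYK inhibitor-resistant MV4-11 AML cells, 500 per well, added to predispensed compounds and incubated 72 hr at 37 C, 5% CO2. Viability measured by CellTiter-Glo luminescence after 10 min at room temperature.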
# Potency is the fitted concentration of half-maximal effect.
Structure (SMILES),Potency [1],Potency [2],viability (% of control) [1],"viability, % of control [2]"
COC(=O)CC(C)(O)CC(=O)OCc1ccc(O[C@@H]2O[C@H](CO)[C@@H](O)[C@H](O)[C@H]2O)cc1 (some centres not stated),inactive,inactive,–,–
Cc1cc(N(C)C)ccc1-c1nc2ccc(-c3nc4ccc(N5CCN(C)CC5)cc4[nH]3)cc2[nH]1,411 nM (active),184 nM (active),–,–
O=C(Nc1ccn(Cc2c(F)cccc2C(F)(F)F)n1)c1c(F)cccc1F,–,–,72.8% [at 9.25 µM],91.5% [at 9.25 µM]
CC1=C(COC2OC(CO)C(O)C(O)C2O)C(C(CO)C(=O)O)CC1 (configuration not stated),inactive,inactive,–,–
CC1=C(CC/C(C)=C/C(=O)O)[C@@]2(C)CCCC(C)(C)C2CC1=O (some centres not stated),inactive,inactive,–,–
CCC(C)C(=O)OC[C@H]1O[C@H](O[C@H]2O[C@H](CO)[C@@H](O)[C@H](O)[C@H]2O)[C@H](O)[C@@H](O)[C@@H]1O (some centres not stated),inactive,inactive,–,–
C=C1C(=O)O[C@H]2CC(=C)[C@H]3CC[C@@](C)(O)[C@@H]3CC12 (some centres not stated),6510 nM (active),4110 nM (active),–,–
C=C1CCC[C@]2(C)CC[C@@](O)(C(=C)C(=O)O)C[C@@H]12,inactive,inactive,–,–
CC(C)(C)c1ccc(S(=O)(=O)NCc2ccc(C(=O)Nc3cccnc3)cc2)cc1,231 nM (active),231 nM (active),–,–
O=C(c1ccc(F)c(F)c1Nc1ccc(I)cc1F)N1CC(O)(C2CCCCN2)C1 (configuration not stated),184 nM (active),326 nM (active),–,–
CC(O)C(O)/C=C/C=C/C(=O)O[C@@H]1C=C(C(=O)O)[C@](O)(CO)[C@@]2(C)CCCC(C)(C)[C@H]12 (some centres not stated),inactive,inactive,–,–
